Phagocytosis inh = macrophage phagocytosis inhibition. J774A.1 macrophage IgG-bead phagocytosis, imaging. inhibition, % at 5 µM. hit rate 0.07% among 110,000. AID 1029;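 active means inhibition above the mean of the plate negative controls plus 5 SD, cut at about 13% in these data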;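 further: phagocytic index as fraction of beads internalized from green versus red external bead signal; plate controls were DMSO negative control for no effect and cytochalasin-D positive control for full effect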
Measles CPE = protection of cells from measles virus. hit rate 1.5% among 140,000. protection (pct of control), % at 4 µM. Measles virus-infected cells, CPE protection, absorbance. AID 841; in the data active means protection mostly above about 24%, no sharp cut-off; inactive means mostly below about 26%
SDO1 yeast rescue = sdo1-depleted yeast growth rescue; S. cerevisiae sdo1-depleted JHY4D growth rescue, OD600 30 h; active compounds read high; pdr5 snq2 efflux-pump mutant strain; z-score at 10 µM; hit rate 0.21% among 140,000; AID 817;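 active means z-score above 3 at both the 24 hr and the 30 hr optical density reads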;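 further: z-score against mean and SD of all compound wells on the same plate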
SDO1 rescue DR = confirmation of growth rescue in SDO1-depleted yeast, bone marrow failure. OD recovery (concentration not given with the values). S. cerevisiae JHY4D (SDO1-depleted) growth rescue, OD600, 30 h; active compounds read high; efflux-deficient strain, SNQ2 and PDR5 mutated. hit rate 44% among 440. shares compounds with SDO1 yeast rescue;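 active means yeast growth recovered at 30 hours, either rising with dose fitted slope above 0.001 or with average optical density gain above 0.07, some results past the limit were not filed as active; inactive means growth falling with dose or no effect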;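 further: gain in OD600 from 0 h to 30 h averaged across all seven doses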
* = called active by the depositor; x = not tested or not shown. In the library only some 1.8% were active in any assay of this set; here they are far more common.

SMILES	Phagocytosis inh	Measles CPE	SDO1 yeast rescue	SDO1 rescue DR
Cc1nc(S(=O)(=O)N2CCOCC2)c(C#N)c(C)c1Cl	x	6.6	3.76*	0.0867*
Cc1ccc(S(=O)(=O)NNC(=O)C(O)(c2ccccc2)c2ccccc2)cc1	-9.2	10.1	-0.36	x
CCCCNC(=O)c1ccc2c(=O)n(CCCOCC)c(=S)[nH]c2c1	-0.4	17.8	-0.18	x
COc1cccc(Nc2cc(N3CCOCC3)c3nonc3c2[N+](=O)[O-])c1	-3.8	3.6	-1.52	x
O=C(NCCc1ccccc1)C1CCCN(S(=O)(=O)c2cccc3nonc23)C1 (configuration not stated)	-0.4	29.6	0.38	x
CCCCOc1ccc(-c2nc(-c3cccnc3)no2)cc1	0.6	9.7	1.07	x
CN(C)c1ccc(/C=[N+](\[O-])C2N(c3ccccc3)C(=S)SC2(C)C)cc1 (configuration not stated)	-1.9	5.3	7.89*	0.0341
COc1ccc(-c2c(C)sc(NC(=O)c3ccnn3C)c2C#N)cc1	-3.4	10.4	1.68	0.0848*
CCc1nnc(NS(=O)(=O)c2ccc(NC(=S)NC(=O)/C=C/c3ccc(OC)cc3)cc2)s1	-7.3	13.5	0.28	x
COc1cccc(CNC(=O)C2CCCN(S(=O)(=O)c3cccc4nonc34)C2)c1 (configuration not stated)	x	0.8	2.78	0.0864*
N#CC1=C(N)N2C(=C(C#N)C13CCCCC3)SC1CCCCC12O (configuration not stated)	-0.8	8.2	-0.53	x
O=c1c2ccccc2nnn1CSc1ccccc1	-4.5	12.8	0.22	x
Cc1cccc(NC(=O)C2C3CCC4C(CCC32)C4(Cl)Cl)c1 (configuration not stated)	-7.0	2.7	-1.49	x
CCOC(=O)c1c(C)[nH]c(C=C2C(=O)CCCC2=O)c1O	2.9	4.3	1.41	x
COc1ccc(CNC(=O)COC(=O)c2cnccn2)cc1	-0.6	9.3	0.54	x
CC(C)COC(=O)c1cc(-c2ccc(/C=N/n3cnnc3)o2)ccc1Cl	-0.6	4.2	4.03*	0.124*
Brc1ccc(NC2=Nc3ccccc3CC2)cc1	x	3.6	13.3*	0.0751*
Fc1ccc(-c2ccc(/C=N\n3cnnc3)o2)cc1Cl	0.2	6.7	0.12	x
Cc1cccc(NC(=O)Cc2ccc(F)cc2)c1	-1.6	12.0	6.75*	0.0753*
O=C(O)c1ccc(COc2ccccc2[N+](=O)[O-])o1	6.3	13.4	1.94	x
Cn1c(=O)c2c(ncn2CC(=O)OCC(=O)NCc2ccc(Cl)cc2)n(C)c1=O	-0.3	25.7	-0.66	x
CC(C)NS(=O)(=O)c1ccc(OCC(=O)N2CCCC2)cc1	x	2.5	0.82	x
Cc1cc(C(=O)Nc2c(C)n(C)n(-c3ccccc3)c2=O)on1	-0.8	8.4	0.62	x
O=C(Nc1nc(-c2cc(Cl)sc2Cl)cs1)c1ccccc1	0.0	21.9	-1.05	x
Cc1ccc(C(=O)COC(=O)c2ccc(Br)o2)cc1C	-0.5	16.1	3.71*	0.0812*
SMILES	Phagocytosis inh	Measles CPE	SDO1 yeast rescue	SDO1 rescue DR
COc1ccc(OC)c(NC(=S)NCCN2CCOCC2)c1	-3.0	4.4	3.88*	0.037
COc1cccc(-c2cc(C(=O)NCCN3CCOCC3)no2)c1	0.1	14.8	-0.65	x
C=CCc1cc(/C=N/NC(=O)CSc2nnc(CCCc3ccc(OC)cc3)o2)cc(OC)c1O	-1.1	10.4	1.49	0.0875*
O=C(NCCCN1CCCC1)Nc1cccc2ccccc12	-0.9	10.6	0.77	x
CNC(=O)c1cc2cc(OC)ccc2oc1=N	-0.8	7.0	12.2*	0.102*
O=C(C1CCCCC1)N1CCC(c2nc3ccccc3[nH]2)CC1	2.0	20.3	1.52	x
N#CC(C(=O)C1CCCCC1)c1nc2ccccc2[nH]1 (configuration not stated)	-0.2	7.2	8.84*	0.043
O=C(Cn1cc([N+](=O)[O-])cn1)Nc1ccn(Cc2c(F)c(F)c(F)c(F)c2F)n1	-0.4	21.1	0.25	x
CC(=O)C1C(c2ccc(F)cc2)C2C(C)=NN=C2CC1(C)O (configuration not stated)	-0.6	17.9	9.66*	0.0723*
CNC(=O)NC(=O)C(C)OC(=O)c1oc2ccccc2c1CSc1ccc(Cl)cc1 (configuration not stated)	-1.7	6.5	-0.55	x
N#CCSCC(=O)Nc1ccccc1	5.9	8.9	-0.35	x
O=C(/C(=C(\[O-])c1ccccc1)[n+]1ccc2ccccc2c1)c1ccccc1	-3.8	14.2	7.91*	0.0395
CCC(=O)Nc1ccc(NC(=O)c2cccc(OC)c2)nc1	x	7.8	0.47	x
CCOC(=O)c1sc(NC(=O)CSc2nnnn2-c2ccccc2)nc1C	-0.7	x	-1.04	x
C=CCNC(=S)NNC(=O)CCC(O)CCCCC (configuration not stated)	-0.6	1.8	0.51	x
Cc1ccc(S(=O)(=O)N2CC=C(c3ccc(F)cc3)CC2)cc1	x	5.9	7.12*	0.0304
Cc1cc(NC(=O)c2noc3c2CCc2ccccc2-3)n(-c2ccccc2)n1	-0.3	13.1	9.63*	0.0829*
Cc1ccc(C(=O)NCCCN2CCOCC2)o1	x	20.0	2.31	0.0459
CC(C)c1ccc(NC(=O)C2CCCN(S(=O)(=O)c3cnc[nH]3)C2)cc1 (configuration not stated)	-0.5	11.4	1.31	0.0475
CSc1oc(-c2ccco2)nc1S(=O)(=O)c1ccccc1	0.0	1.8	0.48	x
CCOc1cc(NC(=O)c2ccco2)c(OCC)cc1NC(=O)c1cc(OC)c(OC)c(OC)c1	6.1	1.0	1.25	0.0685
O=C1c2ccccc2C(=O)N1CSc1nnc2c3ccccc3n(CCc3ccccc3)c2n1	x	33.7	0.25	x
CC(C)(C)OC(=O)NC1CONC1=O (configuration not stated)	-1.4	18.7	-0.29	x
CCOc1ccc(C2C(C(=O)c3ccc(C)o3)=C(O)C(=O)N2CCN2CCOCC2)cc1OC (configuration not stated)	-0.7	11.7	-0.03	x
CCNS(=O)(=O)c1ccc(CCC(=O)NCCC2=CCCCC2)cc1	-1.9	2.8	1.4	x
SMILES	Phagocytosis inh	Measles CPE	SDO1 yeast rescue	SDO1 rescue DR
CC1CN(C(=O)c2ccc(N3CCCCC3)c([N+](=O)[O-])c2)CC(C)O1 (configuration not stated)	-4.8	4.0	0.03	x
Cc1cccc(N2CCN(C(=O)Cc3c(C(=O)O)[nH]c4ccc(Cl)cc34)CC2)c1C	-1.0	8.1	0.83	x
COc1ccc(C(=O)NCCc2cn3ccc(C)cc3n2)cc1	0.2	28.7	1.08	0.0813*
CCC(c1nnc(SCC(=O)Nc2ccc(C(=O)Nc3ccccc3OC)cc2)o1)N(C)C (configuration not stated)	0.2	1.1	-0.1	x
Cc1ccccc1CN(c1ccc(C(=O)Nc2ccccc2C(=O)NCc2ccco2)cc1)S(C)(=O)=O	-0.7	16.2	-0.44	x
CCN(c1ccccc1)S(=O)(=O)c1ccc(Cl)c(NC(=O)Nc2ccc(Cl)cc2C#N)c1	-2.3	6.7	0.6	x
CN(CC(=O)NCc1cccnc1)S(=O)(=O)c1ccc2c(c1)c(=O)n(C)c(=O)n2C	-0.2	15.7	3.01*	0.0744*
COc1cccc2cc(C(=O)N(C)C3CCN(C)CC3)c(=O)oc12	x	30.2	0.98	x

Screening results deposited in PubChem BioAssay by several laboratories.
